This note sets out measurements from PubChem BioAssay (EPA / NIEHS).

SMILES strings stand for the structures. The source made the active and inactive calls. The calls were made as follows: active = hit-call score of the fitted dose curve at least 0.9, where 1 is the maximum; inactive = score below 0.9.

Read-out in experiment [1]: Interleukin-8 (IL8), CXCL8 (gene 3576)
Briefly: BSK_CASM3C_IL8: BioMAP Diversity Plus: CASM3C Assay for Interleukin-8 (IL8) Biomarker Activity (AID 2283042).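 Also: IL-8 protein level quantified by ELISA.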 The note with it: primary human coronary artery smooth muscle cells; actives raise or lower the signal.

Read-out in experiment [2]: Human Leukocyte Antigen - DR isotype (HLADR), HLA-DRA (gene 3122)
Briefly: BSK_CASM3C_HLADR: BioMAP Diversity Plus: CASM3C Assay for Human Leukocyte Antigen - DR isotype (HLADR) Biomarker Activity (AID 2283043).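 Also: cell-surface HLA-DR protein level quantified by ELISA.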 The note with it: primary human coronary artery smooth muscle cells; actives raise or lower the signal.

Read-out in experiment [3]: Macrophage colony-stimulating factor (MCSF), CSF1 (gene 1435)
Briefly: BSK_CASM3C_MCSF: BioMAP Diversity Plus: CASM3C Assay for Macrophage colony-stimulating factor (MCSF) Biomarker Activity (AID 2283044).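 Also: M-CSF protein amount quantified by ELISA after 24 h exposure.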 The note with it: primary human coronary artery smooth muscle cells; actives raise or lower the signal.

Read-out in experiment [4]: Low-density lipoprotein receptor (LDLR), LDLR (gene 3949)
Kind of experiment: BSK_CASM3C_LDLR: BioMAP Diversity Plus: CASM3C Assay for Low-density lipoprotein receptor (LDLR) Biomarker Activity (AID 2283045).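 Also: LDLR protein level on the cell surface quantified by ELISA.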 The note with it: primary human coronary artery smooth muscle cells; actives raise or lower the signal.

Read-out in experiment [5]: Monocyte Chemoattractant Protein-1 (MCP1), CCL2 (gene 6347)
Kind of experiment: BSK_CASM3C_MCP1: BioMAP Diversity Plus: CASM3C Assay for Monocyte Chemoattractant Protein-1 (MCP1) Biomarker Activity (AID 2283046).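 Also: MCP-1 level quantified by ELISA 24 h after dosing.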 The conditions noted are these: primary human coronary artery smooth muscle cells; actives raise or lower the signal.

A short description of experiment [6]: BSK_CASM3C_Proliferation: Cell Proliferation Assessment in the BioMAP Diversity Plus: CASM3C Assay (AID 2283047).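 Also: sulforhodamine B total protein stain as relative cell number at 560 nm; sub-confluent cells exposed 48 h before staining; fitted both ways against DMSO so gain or loss of cell number.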 The note with it: primary human coronary artery smooth muscle cells.
Read-out in experiment [7]: Monokine induced gamma interferon (MIG), CXCL9 (gene 4283)
Kind of experiment: BSK_CASM3C_MIG: BioMAP Diversity Plus: CASM3C Assay for Monokine induced gamma interferon (MIG) Biomarker Activity (AID 2283048).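 Also: MIG protein level measured by ELISA.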 The conditions noted are these: primary human coronary artery smooth muscle cells; actives raise or lower the signal.

Read-out in experiment [8]: serum amyloid A (SAA), SAA1 (gene 6288)
Briefly: BSK_CASM3C_SAA: BioMAP Diversity Plus: CASM3C Assay for serum amyloid A (SAA) Biomarker Activity (AID 2283049).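 Also: SAA protein level quantified by ELISA.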 The conditions noted are these: primary human coronary artery smooth muscle cells; actives raise or lower the signal.

Experiment [9] in a line: BSK_CASM3C_SRB: Viability Assessment in the BioMAP Diversity Plus: CASM3C Assay (AID 2283050).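 Also: total protein by SRB staining as cytotoxicity measure in parallel cultures; cells exposed to compound for 24 h.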 The conditions noted are these: primary human coronary artery smooth muscle cells.
Read-out in experiment [10]: Thrombomodulin, THBD (gene 7056)
Briefly: BSK_CASM3C_Thrombomodulin: BioMAP Diversity Plus: CASM3C Assay for Thrombomodulin Biomarker Activity (AID 2283051).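 Also: thrombomodulin protein level measured by ELISA 24 h after dosing.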 The conditions noted are these: primary human coronary artery smooth muscle cells; actives raise or lower the signal.

One may read the AC50 as the midpoint of the concentration-response curve, whichever way the signal moves.

Consider `CC[C@H]1OC(=O)[C@H](C)[C@@H](O[C@H]2C[C@@](C)(OC)[C@@H](O)[C@H](C)O2)[C@H](C)[C@@H](O[C@@H]2O[C@H](C)C[C@H](N(C)C)[C@H]2O)[C@](C)(O)C[C@@H](C)C(=O)[C@H](C)[C@@H](O)[C@]1(C)O`, for which the outcome in [1], in experiment [2], in experiment [3], in experiment [4], in experiment [5] and in [6] was inactive. In addition, the result in experiment [7], in [8], in experiment [9] and in experiment [10] was inactive.
Consider `O=C1OC(=O)C2C3C=CC(C3)C12` (stereo not given), for which the outcome in experiment [1], in experiment [2], in experiment [3], in experiment [4], in [5] and in experiment [6] was inactive. In addition, the outcome in [7], in experiment [8], in experiment [9] and in experiment [10] was inactive.
As for `C=CC(=C)CCC=C(C)C`, the result in experiment [1], in experiment [2], in experiment [3], in experiment [4], in [5] and in experiment [6] was inactive. The outcome in [7], in [8], in experiment [9] and in experiment [10] was inactive.
`Cc1ccc(O)cc1`: the outcome in experiment [1], in [2], in [3], in experiment [4], in [5] and in [6] was inactive. Also, the outcome in experiment [7], in [8], in experiment [9] and in [10] was inactive.
`Nc1nc2ncc(CNc3ccc(C(=O)N[C@@H](CCC(=O)O)C(=O)O)cc3)nc2c(=O)[nH]1`: the result in experiment [1], in experiment [2], in [3], in [4], in experiment [5] and in experiment [6] was inactive. Also, the outcome in experiment [7], in [8], in experiment [9] and in [10] was inactive.
Take `CCOC(=O)c1ccc(C2CCC(NC[C@H](O)COc3ccc(O)c(NS(C)(=O)=O)c3)CC2)cc1` (stereo not given in full): the result in [1], in experiment [5], in [7] and in experiment [8] was inactive. Moreover, the AC50 is 30.8 µM (active) in experiment [2]; 24.2 µM (active) in experiment [3]; 11.2 µM (active) in experiment [4]; 26.9 µM (active) in experiment [6]; 15.7 µM (active) in [9]; 18.7 µM (active) in experiment [10].
As for `CC1(C)C(=O)N(Br)C(=O)N1Br`, the outcome in experiment [1], in experiment [2], in experiment [3], in experiment [4], in experiment [5] and in experiment [6] was inactive. For the same compound, the outcome in experiment [7], in experiment [8], in [9] and in [10] was inactive.
In the case of `O=C(OC[C@H]1O[C@@H](OC(=O)c2cc(O)c(O)c(OC(=O)c3cc(O)c(O)c(O)c3)c2)[C@H](OC(=O)c2cc(O)c(O)c(OC(=O)c3cc(O)c(O)c(O)c3)c2)[C@@H](OC(=O)c2cc(O)c(O)c(OC(=O)c3cc(O)c(O)c(O)c3)c2)[C@@H]1OC(=O)c1cc(O)c(O)c(OC(=O)c2cc(O)c(O)c(O)c2)c1)c1cc(O)c(O)c(OC(=O)c2cc(O)c(O)c(O)c2)c1`, the outcome in experiment [1], in [3], in [4], in experiment [7], in experiment [8] and in [9] was inactive. Besides, the result in experiment [10] was inactive. Also, the AC50 was 6.1 µM (active) in [2], 6.1 µM (active) in [5] and 10 µM (active) in experiment [6].
In the case of `C1N2CN3CN1CN(C2)C3`, the outcome in [1], in experiment [2], in experiment [3], in [4], in experiment [5] and in [6] was inactive. Besides, the outcome in experiment [7], in [8], in experiment [9] and in experiment [10] was inactive.
`Cc1[nH]cnc1C[C@H]1CCc2c(C)c3ccccc3n2C1=O`: the result in experiment [1], in experiment [2], in experiment [3], in experiment [5], in experiment [7] and in [8] was inactive. The outcome in [9] and in experiment [10] was inactive. Besides, the AC50 in experiment [4] is 18.5 µM (active); in experiment [6], 26.4 µM (active).
On to `O=C(NS(=O)(=O)/C=C/c1ccccc1)c1ccc(F)cc1Cl`, for which the outcome in experiment [1], in experiment [2], in [3], in experiment [4], in [5] and in experiment [7] was inactive. Further, the result in experiment [8], in experiment [9] and in experiment [10] was inactive. For the same compound, in experiment [6], the AC50 was 6.8 µM (active).
In the case of `CCCCCCCCO`, the result in experiment [1], in experiment [2], in [3], in [4], in experiment [5] and in experiment [6] was inactive. Further, the outcome in experiment [7], in experiment [8], in experiment [9] and in [10] was inactive.
As for `CC(C)CCCCCCCOC(=O)CCCCC(=O)OCCCCCCCC(C)C`, the result in experiment [1], in [2], in experiment [3], in [4], in experiment [5] and in experiment [6] was inactive. The result in experiment [7], in [8], in experiment [9] and in experiment [10] was inactive.
As for `CCCCCCCCCCCCc1ccccc1`, the outcome in experiment [1], in experiment [2], in experiment [3], in [4], in experiment [5] and in experiment [6] was inactive. Also, the result in experiment [7], in [8], in [9] and in experiment [10] was inactive.
As to `COC(=O)c1c(Cl)c(Cl)c(C(=O)OC)c(Cl)c1Cl`, the result in experiment [1], in experiment [2], in experiment [3], in experiment [4], in experiment [5] and in experiment [6] was inactive. Moreover, the result in [7], in experiment [8], in [9] and in experiment [10] was inactive.
As to `Fc1ccccc1[C@@H](F)COC1CCC(Nc2ncnc3[nH]ncc23)CC1` (stereo not given in full), the outcome in [1], in [3], in [4], in experiment [5], in experiment [7] and in experiment [8] was inactive. Besides, the result in [9] and in experiment [10] was inactive. Besides, the figures for the AC50 in experiment [2] and in [6] were 6.88 µM (active) and 29.2 µM (active), respectively.
On to `CCC(C)(C)C(=O)O[C@H]1C[C@@H](C)C=C2C=C[C@H](C)[C@H](CC[C@@H]3C[C@@H](O)CC(=O)O3)[C@H]21`, for which the AC50 in [1] is 34.2 µM (active); in [2] it was 20 µM (active); in experiment [3] it was 20 µM (active); in [4], 20 µM (active); in [5], 32.3 µM (active); in [6] it was 2.18 µM (active). Also, the AC50 in experiment [9] was 18.3 µM (active); in experiment [10], 0.336 µM (active). Besides, the outcome in experiment [7] and in [8] was inactive.
On to `CCc1cc(SCc2sc(-c3ccc(C(F)(F)F)cc3)nc2CN2CCN(c3ccc(OC)cc3)CC2)ccc1OCC(=O)O`, for which the AC50 in experiment [1] was 34.1 µM (active); in experiment [2], 18.7 µM (active); in [3], 36.1 µM (active); in [4], 31.7 µM (active); in experiment [5], 37.4 µM (active); in experiment [6], 15.8 µM (active). Besides, the AC50 in experiment [7] is 39.1 µM (active); in experiment [8], 31.9 µM (active); in experiment [9], 30.1 µM (active); in experiment [10], 35.1 µM (active).
Consider `O=C(O)c1cccc(N(Cc2cccnc2)c2ccc(OC(F)F)c(OC(F)F)c2)c1`, for which the result in experiment [1], in experiment [4], in experiment [5], in experiment [7], in experiment [8] and in experiment [9] was inactive. The outcome in [10] was inactive. Also, the values for the AC50 in [2], in experiment [3] and in experiment [6] were 8.72 µM (active), 11.7 µM (active) and 6.98 µM (active), respectively.
